Results from PubChem BioAssay AID624330 (Southern Research Specialized Biocontainment Screening …, 2012).
The whole screen tested about 340,000 compounds, of which about 2,100 (0.62%) were called active.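 How the source made its calls: active means first-screen hits whose inhibition reached a set limit at any dose in the follow-up dose series; inconclusive means inhibition above the set first-screen limit but never retested; inactive means the rest.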 These entries were drawn from the full list. Measured potencies and affinities stand elsewhere.

The compounds below were run against Rac GTPase-activating protein 1 (Homo sapiens) (UniProt Q9H0H5) (assay: blockers of MgcRacGAP-driven Rac1 GTP hydrolysis – biochemical, ADP Hunter fluorescence, primary and confirmatory, confirmation (AID 624330;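 further: fluorescence reports GDP produced by GAP-driven GTP hydrolysis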)). Details: MgcRacGAP-stimulated Rac1 GTP hydrolysis, at 30 µM, hits give high values, GST-tagged Rac1 F28L mutant substrate.
Sequence of Rac GTPase-activating protein 1 (Homo sapiens) (Q9H0H5 whole entry, looked up): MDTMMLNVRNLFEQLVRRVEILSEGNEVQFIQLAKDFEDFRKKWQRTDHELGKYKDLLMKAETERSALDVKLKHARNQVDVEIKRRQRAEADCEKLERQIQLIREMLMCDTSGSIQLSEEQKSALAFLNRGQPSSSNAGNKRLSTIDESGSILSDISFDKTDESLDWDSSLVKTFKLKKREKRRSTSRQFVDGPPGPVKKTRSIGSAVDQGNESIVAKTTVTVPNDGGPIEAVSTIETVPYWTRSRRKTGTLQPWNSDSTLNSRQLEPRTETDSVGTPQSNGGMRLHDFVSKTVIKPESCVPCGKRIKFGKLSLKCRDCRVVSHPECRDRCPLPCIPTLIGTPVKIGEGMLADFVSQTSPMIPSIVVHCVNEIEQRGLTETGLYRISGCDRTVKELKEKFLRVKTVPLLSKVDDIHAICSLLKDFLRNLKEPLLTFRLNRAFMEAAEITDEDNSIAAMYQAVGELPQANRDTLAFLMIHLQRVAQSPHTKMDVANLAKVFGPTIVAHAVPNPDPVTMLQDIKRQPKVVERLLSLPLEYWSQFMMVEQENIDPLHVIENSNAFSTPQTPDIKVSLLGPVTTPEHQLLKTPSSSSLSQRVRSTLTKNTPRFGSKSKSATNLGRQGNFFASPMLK

inhibition, inactive:
N#Cc1nc(COc2ccc(F)cc2)oc1N1CCC(Cc2ccccc2)CC1 0.56%
N#Cc1ccc(N/N=C/c2ccccc2)c([N+](=O)[O-])c1 2.61%
Cc1sc(NC(=O)c2ccc(F)cc2)c(CN2CCCCCC2)c1C 13.7%
CCn1c(CC(=O)Nc2ccc(Cl)c(Cl)c2)nnc1SCc1ccc(Cl)cc1 11.6%
Cc1sc2ncn(CC(=O)N3CCCCC3)c(=O)c2c1C 6.45%
O=C(Nc1ccncc1)C1CC(=O)N(c2ccccc2)C1 (configuration not stated) 0.29%
CCN1C(=O)[C@H]2[C@@H](c3ccc(Cl)cc3)N3C(=O)CN(Cc4ccccc4)C(=O)[C@@]3(C)[C@H]2C1=O 5.83%
N#CCCNc1ccc(OCCC#N)cc1 11.4%
CCOc1ccc(NCCC#N)cc1 30.3%
CCC(=O)Nc1cccc(C(=O)/C=C/c2cc(Br)ccc2OC)c1 7.87%
CCC(CO)N=C1CC(C)(C)CC(=O)/C1=C(/O)CCCN1C(=O)c2ccccc2C1=O (configuration not stated) 0.34%
COc1cc2nc(N3CCN(C(=O)c4ccco4)CC3)nc(N)c2cc1OC 17.7%
COc1cc2nc(N3CCN(c4cc(C)ccc4C)CC3)nc(N)c2cc1OC 4.78%
COC(=O)[C@H](CC(C)C)NC(=O)NCCCc1ccccc1 3.77%
O=C(CCNS(=O)(=O)c1cccc2nsnc12)NCCC1=CCCCC1 11.7%
Cc1cccc(OCC(=O)Nc2ccc3c(C)cc(=O)oc3c2)c1 -2.83%
CN1CCN(S(=O)(=O)c2ccc(N)cc2)CC1 -0.77%
N#Cc1ccc(N2CCN(c3ccc(F)cc3)CC2)cc1 7.18%
CC(=O)Nc1ccc(N2CCN(C(C)=O)CC2)cc1 8.62%
Nc1nc(N2CCN(c3ccc(F)cc3)CC2)n[nH]1 12.1%
CN1CCN(c2ccc(C(=O)c3ccc(F)cc3)cc2)CC1 12.6%
CC(=O)N1CCN(c2ccc([N+](=O)[O-])cc2)CC1 5.88%
Cc1nn(-c2cc(N3CCCCC3)ccc2N)c(=O)c2ccccc12 12.5%
Nc1ccc(N2CCCCC2)cc1N1CCCCC1 10.4%
OCC1CCCN(C(=S)NCCc2ccccc2)C1 (configuration not stated) 2.94%
O=C(Cn1cnc2c(nnn2Cc2ccc(Cl)cc2)c1=O)NC1CCCC1 7.49%
COc1cc(SC)ccc1C(=O)OCC(=O)NCCC1=CCCCC1 -5.82%
C=CCn1c(SC(C)C(=O)NC2CC2)nnc1-c1ccoc1C (configuration not stated) 4.4%
CCOc1cccc(C(=O)NNC(=O)C2C3C=CC(C3)C2C(=O)O)c1 (configuration not stated) 5.45%
CCCN1Cc2cccc(C(=O)NCCc3ccccc3)c2C1=O 5.13%
Cc1ccc(-c2nn(-c3ccccc3)cc2C(=O)Nc2ccc(C)c(S(=O)(=O)N3CCOCC3)c2)cc1 -2.39%
COc1ccc(C(CNS(=O)(=O)c2ccccc2)N2CCN(C)CC2)cc1 (configuration not stated) 1.91%
O=C(c1cccs1)N1CCN(c2ccc(F)cc2)CC1 13.3%
CCN1CCN(c2ccc(NC(=O)c3ccc(Br)o3)cc2)CC1 8.5%
CCN1CCN(c2ccc(NC(=O)Cc3ccccc3)cc2)CC1 6.87%
O=C(c1cccs1)N1CCN(c2ccccc2)CC1 -0.45%
O=C(Nc1ccc(N2CCN(c3ccccc3)CC2)c(F)c1)C1CC1 5.36%
O=C(CSc1ccccc1)Nc1ccc(N2CCN(c3ccccc3)CC2)c(F)c1 5.08%
Cc1ccccc1C(=O)Nc1cc(NC(=O)c2ccccc2C)cc(C(=O)O)c1 10.1%
O=S(=O)(c1ccc(F)cc1)c1nc(-c2ccccc2)oc1N1CCOCC1 9.44%
CC(=O)c1cccc(NC(=O)Cn2cnc(S(=O)(=O)N3CCCCC3)c2)c1 2.19%
CCS(=O)(=O)N1Cc2ccccc2CC1C(=O)N(C)Cc1ccc(OC)cc1OC (configuration not stated) 5.19%
CCOc1cccc(-c2c(C(=O)N/N=C/c3ccc(C)s3)nnn2-c2nonc2N)c1 0.29%
COc1ccc(C2SCCN2S(=O)(=O)c2ccc(F)cc2)cc1OC (configuration not stated) 6.1%
O=C(NCCCN1CCCC1=O)c1cccc(S(=O)(=O)N2CCN(c3ccc(F)cc3)CC2)c1 1.69%
COc1ccc(Nc2c3ccccc3nc3ccccc23)cc1 17.9%
COc1ccc2[nH]c(=O)c(CNc3ccccc3)cc2c1 9.73%
CCOc1ccc(NCc2cc3cc(OC)ccc3[nH]c2=O)cc1 15.8%
COc1ccc(C(=O)NCc2cc(C)nc3ccccc23)cc1 -16.4%
COc1cccc(CNc2cnc3ccccc3c2)c1O 1.26%
COc1ccc(NC(=O)CSc2nc3ccccc3cc2Cc2ccccc2)cc1 3.45%
COc1ccc(-c2cccc([C@H]3[C@@H]4C=CCC[C@@]4(C)C(=O)N3Cc3ccccc3)c2)cc1 12.4%
Cc1cccc(C(=O)Nc2cc(NC(=O)c3cccs3)ccc2C)c1 5.54%
CCOc1ccccc1CN1CCN(C2CCSCC2)CC1CCO (configuration not stated) 7.4%
CN(CC(=O)Nc1ccc(SC(F)F)cc1)C1CCCCC1 9.96%
Nc1ccc2cn[nH]c2c1 2.65%
Nc1ccc2nc(-c3cccc(-c4nc5ccc(N)cc5[nH]4)n3)[nH]c2c1 16.5%
COc1ccc(-c2cc(CCCC(=O)NCCc3ccc(OC)cc3OC)no2)cc1 -0.07%
Cc1sc2nc(CN3CCOCC3)nc(N3CCC(C(N)=O)CC3)c2c1C -3.61%
Cc1sc2nc(CN3CCOCC3)nc(Cl)c2c1C 5.87%
CCC(=O)Nc1cccc(NC(=O)CSc2nc3c(c(=O)n(C)c(=O)n3C)n2C)c1 7.76%
O=C(COc1ccc2ccc(=O)oc2c1)N1CCc2ccccc21 -9.6%
